aSyn 5UTR inh: 5' untranslated region of α-synuclein, MLPCN primary screen; alpha-synuclein 5'UTR reporter, inhibitor activity; 300,000 tested, 0.82% active; inhibition, % (tested at 7.5 µM); in the data active = inhibition above about 60%;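 note: H4 neuroglioblastoma cells stably carrying SNCA 5'UTR luciferase fusion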
KLF5 inhibitor: inhibitors of KLF5 expression. DLD-1 KLF5 promoter-luciferase reporter, luminescence. inhibition, % at 5 µM. 290,000 tested, 0.23% active;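 active = inhibition above a per-plate limit of that plate's mean compound inhibition plus 3 SD, cut at about 60% in these data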;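 note: higher means less KLF5 promoter-driven luciferase light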
Gli-Sufu block: blocks Gli-Sufu signaling in a luciferase reporter. Sufu-KO-LIGHT fibroblasts, Gli luciferase reporter luminescence. inhibition, % at 5 µM. 340,000 tested, 0.74% active. AID 588413;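 active = inhibition above about 55%, limit read from the data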
697 NFkB inh: inhibitors of the PMA/ionomycin-induced NF-kB reporter in 697 B cells; 697 B-cell NF-kB luciferase reporter, 16 h; inhibition, % at 4 µM; 330,000 tested, 0.33% active; in the data active = inhibition above about 35%
Mdm2 MdmX PPI: human Mdm2/MdmX binding inhibition; O15151+Q00987; 330,000 tested, 3% active; SaOS-2 split-luciferase Mdm2/MdmX complementation, luminescence; inhibition, % at 8 µM;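 active = inhibition of at least 50% at 8 µM in the primary screen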
Jurkat NFkB inh: lowers PMA/ionomycin-induced NF-kB signal in Jurkat cells. PMA/ionomycin-induced NF-kB luciferase reporter, luminescence. inhibition, % at 4 µM. 330,000 tested, 0.53% active. AID 435003; in the data active = inhibition above about 50%
Jurkat NFkB conf: lowers PMA/ionomycin-induced NF-kB signal in Jurkat cells; shares compounds with Jurkat NFkB inh; Jurkat NF-kB luciferase, 16 h; inhibition, % at 4 µM; 2,700 tested, 27% active;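 active = inhibition reaching about 45% at 4 µM in either replicate, limit read from the data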
Of the large screens only hits and unclear results are named; the others gave an inactive call (follow-up assays come after a bar, where shown). An excerpt weighted towards active compounds, which were near 4.1% of everything screened.

COc1ccc(S(=O)(=O)N2N=C(C)Oc3ccccc3C2=O)cc1	Jurkat NFkB inh 53 | Jurkat NFkB conf inactive
COc1ccc(N=C2C(=Nc3ccc(OC)cc3)N(c3ccc(N(C)C)cc3)C(=S)N2c2ccc(OC)cc2)cc1	aSyn 5UTR inh 99, Jurkat NFkB inh 70 | Jurkat NFkB conf inactive
COc1cccc(-n2c(SCC(N)=O)nc3c([nH]c4ccccc43)c2=O)c1	none
O=C(/C=C/c1ccccc1[N+](=O)[O-])N1CCN(C(=O)c2ccco2)CC1	none
COc1ccc(F)cc1S(=O)(=O)Nc1ccc(C)cc1	none
COc1ccc2c(c1OC)C(=O)N1c3ccccc3SC21 (stereo not given)	none
CC1CCCCN1C(=O)Cn1c(=O)oc2cc(S(=O)(=O)N3CCCC3)ccc21 (stereo not given)	none
O=C(Nc1ccc(Br)cc1F)c1ccc2c(c1)OCCO2	none | Jurkat NFkB conf inactive
c1ccc(CSc2ccc(-c3ccccn3)nn2)cc1	none | Jurkat NFkB conf inactive
CC(C)Oc1cccc(C(=O)Nc2ccc(Br)cc2F)c1	none | Jurkat NFkB conf inactive
Cc1ccc(-n2nnc(-c3cccnc3Cl)n2)cc1	none | Jurkat NFkB conf inactive
CSC1=NCCN1S(=O)(=O)c1ccccc1	none
COc1ccc(-n2nnnc2/C=C\Nc2ccccc2C(=O)c2ccccc2)cc1	Jurkat NFkB inh 53.3 | Jurkat NFkB conf inactive
CN(C)c1ccc(-c2nnc(-c3cccs3)o2)cc1	aSyn 5UTR inh 81.9 | Jurkat NFkB conf inactive
CS(=O)(=O)c1cccc(C(=O)OCC(=O)Nc2ccc3c(c2)OCO3)c1	none (no result: aSyn 5UTR inh, KLF5 inhibitor)
CCN(CC)CCN(C(=O)c1ccc(S(=O)(=O)N(C)C2CCCCC2)cc1)c1nc2c(C)cccc2s1	none
Cc1cc(C)cc(N/C(N)=N/c2nc(C)cc(C)n2)c1	Jurkat NFkB inh 51 | Jurkat NFkB conf inactive
O=C(/C=C/c1ccc2c(c1)OCO2)Nc1nc2ccccc2s1	none | Jurkat NFkB conf inactive
Clc1ccc2nc3c4ccccc4cnn3c2c1	none | Jurkat NFkB conf inactive
O=C1N[C@@H](Cc2ccccc2)C(=O)N2[C@@H]3N(S(=O)(=O)c4ccccc4)c4ccccc4[C@]3(Br)C[C@@H]12	none (no result: KLF5 inhibitor)
COc1ccc(N2C(=S)N(C(=O)c3ccccc3)C(=Nc3ccccc3)C2=Nc2ccccc2)cc1	none | Jurkat NFkB conf inactive
CN1CCN(CCCNC(=O)c2ccc(/C=C3\Sc4ccccc4N(Cc4ccccc4F)C3=O)cc2)CC1	none (no result: 697 NFkB inh, Mdm2 MdmX PPI, Jurkat NFkB inh)
Cc1noc(C)c1COc1cccc(C(=O)Nc2ccc(Br)cc2F)c1	Jurkat NFkB inh 61.3 (no result: aSyn 5UTR inh, KLF5 inhibitor) | Jurkat NFkB conf inactive
c1ccc2c(c1)cnc1ccccc12	none
COC(=O)c1ccc(/C=N/NC(=O)c2ccccc2Cl)cc1	none
O=C(Nc1cccc(C(F)(F)F)c1)c1sc(Cl)nc1C(F)(F)F	Jurkat NFkB inh 97.5 | Jurkat NFkB conf 70.8
Cc1ccc(/C=N/Nc2cccc3cccnc23)c(O)c1	none | Jurkat NFkB conf inactive
CC(C)(C)c1cc(NC(=O)c2cccs2)no1	none | Jurkat NFkB conf inactive
COC(=O)Nc1nc2ccc(-c3n[nH]c(=O)c4ccccc34)cc2[nH]1	Jurkat NFkB inh 71.4 | Jurkat NFkB conf inactive
Cc1cccc(NC(=S)N/N=C/c2cccc(O)c2)c1C	Jurkat NFkB inh 62 | Jurkat NFkB conf inactive
CCOc1ccccc1-n1c(CN2CCN(C(=O)c3ccco3)CC2)nc2ccccc2c1=O	aSyn 5UTR inh 111, Jurkat NFkB inh 95 | Jurkat NFkB conf inactive
CN1CCC(=C2c3ccccc3C=Cc3ccccc32)CC1	none
O=C(c1cc(-c2ccncc2)nc2ccccc12)N1CCN(c2ccccn2)CC1	Jurkat NFkB inh 57 | Jurkat NFkB conf inactive
COc1ccc2nccc(/C=C/c3ccnc4ccc(OC)cc34)c2c1	none
Cc1cc(Br)ccc1NC(=O)CNC(=O)CSc1ncccn1	none (no result: aSyn 5UTR inh, KLF5 inhibitor, Gli-Sufu block)
COc1ccc(N(CC(=O)Nc2cc(Cl)ccc2OC)S(=O)(=O)c2c(C)noc2C)cc1	aSyn 5UTR inh 71, Jurkat NFkB inh 69 | Jurkat NFkB conf inactive
COc1ccc(OC)c(CN2CCN(CC(=O)Nc3ccccc3C(=O)NC3CC3)CC2)c1	none (no result: aSyn 5UTR inh, KLF5 inhibitor)
COc1ccc(CN=C2NC(=O)CC(C(=O)Nc3ccccc3C)S2)cc1 (stereo not given)	none
CC1(C)CC(=O)C=C(C(=O)NC2CCCc3c2cnn3-c2cc(F)cc(F)c2)O1 (stereo not given)	none
CCN1C(=O)[C@H]2[C@@H](c3ccc(OC)cc3)N3C(=O)CN(CCOC)C(=O)[C@@]3(Cc3ccccc3)[C@H]2C1=O	none
CCOc1ccccc1/C=C(\C#N)C1=CCCC1	none

Screening results: PubChem BioAssay, several laboratories
